# PubChem BioAssay AID540299 (ICCB-Longwood Screening Facility, Harvard Medical School, 2011)
# Several values for one entry are separate records, joined by “and”; a condition that tells them apart may be missing. Equal entries are not always repeated. The whole screen tested about 100,000 compounds, of which about 440 (0.44%) were called active. What follows is part of a selection rich in actives, with near analogues and random picks from the rest. Values without a mark were called inactive. Rule as the data show it: active = inhibition above about 21% (passing the limit was not always enough); inactive = the rest.
# Target: 1,4-dihydroxy-2-naphthoyl-CoA synthase (Mycobacterium tuberculosis (strain ATCC 25618 / H37Rv)) (UniProt P9WNP5)
# Sequence (P9WNP5 whole entry, looked up): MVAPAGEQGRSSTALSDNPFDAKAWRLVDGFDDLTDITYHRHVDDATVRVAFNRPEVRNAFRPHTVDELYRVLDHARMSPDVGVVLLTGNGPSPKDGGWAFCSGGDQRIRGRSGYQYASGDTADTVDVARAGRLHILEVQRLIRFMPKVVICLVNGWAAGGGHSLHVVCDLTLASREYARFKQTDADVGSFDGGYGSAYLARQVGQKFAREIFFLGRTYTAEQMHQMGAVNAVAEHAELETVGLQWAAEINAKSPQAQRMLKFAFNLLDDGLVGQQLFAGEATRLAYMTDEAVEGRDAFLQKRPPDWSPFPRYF
# Test: M. tuberculosis MenB inhibitors, primary screen, biochemical, absorbance (AID 540299)
# Details: MenB enzyme assay, absorbance read-out; active compounds read high; concentration not given here
row,SMILES,inhibition
1,CCCC(=O)N1CCN(c2ccc(NC(=O)c3cccc(C)c3OC)cc2Cl)CC1,-14.8%
2,c1cc(-c2nn[nH]n2)ccc1CN1CCCCC1,-0.56%
3,C1CCC(NC2CCCC2)C1,-21.1%
4,O=C(O)c1ccc2[nH]c(=O)c(=O)[nH]c2c1,6.67% and 1.98%
5,Oc1ccc(-n2cccc2)cc1,-10.9%
6,CC1C(=O)N2CCCc3cc(S(=O)(=O)NCc4ccc(F)cc4)cc1c32 (stereo unspecified),-7.22%
7,NCCN1C(=O)S/C(=C/c2cccs2)C1=O,-14.2%
8,Cc1ccccc1Cn1nnc(-c2ccncc2)n1,-48.5%
9,O=C1NC(c2cccc(F)c2)=N/C1=C/c1cc2c(cc1Cl)OCO2,-89%
10,COc1cc(C(=O)Nc2ccc3nc(N4CCN(c5ncccn5)CC4)cc(C)c3c2)cc(OC)c1OC,2.12%
11,O=C(O)C1CC=CCC1C(=O)NCCc1ccccc1 (stereo unspecified),36% (active)
12,C(=C\c1ccccc1)/CNCCCN1CCOCC1,-52.5%
13,Cc1noc2nc(C(F)(F)F)cc(C(F)(F)F)c12,-1.29%
14,O=C(COC(=O)c1ccc(S(=O)(=O)N2CCOCC2)cc1)Nc1ncc(Cl)cc1Cl,3.48%
15,CN1C(C(=O)NC2CCCC2)=CC(c2cccs2)=NS1(=O)=O,-18.8%
16,Cc1c(/C=C(\C#N)C(=O)Nc2nccs2)cc(C#N)n1C,0.38%
17,COc1ccccc1OCC(O)CN1CCOCC1 (stereo unspecified),34.9% (active)
18,COc1ccccc1COCC(O)CN1CCC(=O)CC1 (stereo unspecified),-22.7%
19,O=C(O)CC(c1ccccc1)c1cc(Cl)ccc1O (stereo unspecified),2.19%
20,O=C1Nc2ccccc2S/C1=C\C(=O)N1CCc2ccccc2C1,-6.55%
21,Fc1ccc(CNCc2ccccn2)cc1,-6.84%
